Source: PubChem BioAssay
LEDGF integ inh: blocks HIV-1 LEDGF/p75-dependent DNA integration; TR-FRET IN-LEDGF/p75 DNA integration, Eu/Cy5; AID 743269; hit rate 0.64% among 370,000; inhibition, % at 3.7 µM;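 active means inhibition above the screen-wide mean plus 3 SD, cut at about 13% in these data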;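 further: signal is the Cy5 over europium emission ratio at 671 and 618 nm; 0% = plate median of compound wells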
MBD2 inh: blocks human MBD2 binding to methylated DNA; Q9UBB5; TR-FRET, MBD2 binding to methylated oligonucleotide; inhibition, % at 4.4 µM; hit rate 0.31% among 370,000; AID 686964; in the data active means inhibition above about 13%
PG9 Ab binder: small molecules binding HIV-1 gp120 antibody PG9. AID 624416. inhibition, % at 6.7 µM. TR-FRET gp120-PG9 antibody binding. hit rate 0.43% among 360,000; in the data active means inhibition above about 8.5%
UHRF1 binding: UHRF1 methyl-DNA binding inhibition | hit rate 0.75% among 370,000 | UHRF1 binding to methylated oligo, TR-FRET | inhibition, % at 4.4 µM | Q96T88;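 further: UHRF1 SRA domain binding a hemimethylated CpG hairpin DNA probe; 0% = median of test compound wells and 100% = reference inhibitor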
Target sequence (Q96T88 whole entry, looked up, the tested form may be a part): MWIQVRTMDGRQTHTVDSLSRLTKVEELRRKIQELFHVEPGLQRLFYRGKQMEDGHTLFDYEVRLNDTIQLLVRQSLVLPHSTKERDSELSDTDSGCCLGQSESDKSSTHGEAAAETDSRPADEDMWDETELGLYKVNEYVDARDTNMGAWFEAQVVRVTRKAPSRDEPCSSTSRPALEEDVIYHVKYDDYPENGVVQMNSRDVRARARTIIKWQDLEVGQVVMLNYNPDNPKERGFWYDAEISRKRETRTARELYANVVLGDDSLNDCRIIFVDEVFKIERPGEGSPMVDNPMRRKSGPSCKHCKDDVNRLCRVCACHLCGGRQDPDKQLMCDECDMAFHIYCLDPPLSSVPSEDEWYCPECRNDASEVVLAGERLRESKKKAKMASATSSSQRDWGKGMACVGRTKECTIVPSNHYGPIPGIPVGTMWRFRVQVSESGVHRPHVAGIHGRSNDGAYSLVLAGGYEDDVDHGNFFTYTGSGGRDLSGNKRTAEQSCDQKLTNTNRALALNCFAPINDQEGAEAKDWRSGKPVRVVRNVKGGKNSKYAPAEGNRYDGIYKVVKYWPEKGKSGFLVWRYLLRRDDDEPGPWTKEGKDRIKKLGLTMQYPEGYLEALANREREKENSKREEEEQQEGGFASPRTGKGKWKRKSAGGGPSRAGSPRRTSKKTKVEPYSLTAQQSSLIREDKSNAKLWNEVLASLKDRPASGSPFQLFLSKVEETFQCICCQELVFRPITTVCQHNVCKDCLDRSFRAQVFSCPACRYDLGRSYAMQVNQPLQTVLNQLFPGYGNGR
DNMT1 block: blocks human DNA methyltransferase DNMT1 | P26358 | DNMT1 molecular beacon, Hinp1I cleavage, fluorescence | inhibition (reported as % activation of signal), % at 10 µM | hit rate 0.83% among 360,000 | AID 588458; in the data active means inhibition above about 50%
rCAG RNA binder: molecules binding r(CAG) RNA repeats | r(CAG) RNA repeat, TO-PRO-1 dye displacement fluorescence | inhibition, % at 3 µM | hit rate 1.3% among 370,000 | AID 651821;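 active means inhibition above the plate cutoff, the mean of all test compounds on that plate plus 3 SD, cut at about 35% in these data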;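 further: 0% = DMSO alone and 100% = 100 µM mitoxantrone as full dye displacement; higher means more dye released from RNA so lower well fluorescence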
UHRF1 ctr MBD2: UHRF1 methyl-oligo binding inhibition as MBD2 counter-screen; shares compounds with MBD2 inh; inhibition, % at 4.4 µM; hit rate 25% among 1,000; UHRF1 binding to methylated oligonucleotide, TR-FRET;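 further: UHRF1 SRA domain binding a labeled hemimethylated CpG hairpin DNA; 0% = vehicle only and 100% = reference inhibitor with vehicle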
MBD2 confirm: MBD2-DBD methyl-DNA binding inhibition, TR-FRET confirmation; inhibition, % at 4.4 µM; shares compounds with MBD2 inh; TR-FRET MBD2-DBD binding to methylated oligonucleotide; hit rate 26% among 1,000; in the data active means inhibition above about 14%
An asterisk follows results filed as active; x = no result shown. A selection: hits, their analogues and other compounds. The true share with any hit is near 3.5%. Unless noted, no stated cut-off is given here; in the data, active means inhibition above about 21%; inactive means the rest.

SMILES | LEDGF integ inh | MBD2 inh | PG9 Ab binder | UHRF1 binding | DNMT1 block | rCAG RNA binder | UHRF1 ctr MBD2 | MBD2 confirm
NCc1cc2c3c(c1)CCCN3CCC2 | 1.4 | 18.3* | -0.1 | 16.0 | -14.5 | 0.0 | 17.1 | 15.3*
CCCCOCCCNS(=O)(=O)Cc1ccccc1 | -1.0 | 19.6* | -1.6 | -0.1 | 6.2 | -2.7 | 2.9 | 0.8
Cc1cccc(-c2cccc3c4c([nH]c23)[C@@H]2C[C@H](N(C)C(=O)c3ccco3)[C@H]([C@H](C)O)CN2CC4)c1 | 3.0 | -0.9 | x | -1.0 | x | 3.5 | x | x
CN(C)CCNc1ccc(CO)c2sc3ccc(O)cc3c(=O)c12 | -4.0 | 15.9* | -9.1 | -12.3 | 40.5 | 8.7 | 12.3 | 27.3*
CC1CCC(NCc2ccco2)CC1 (configuration not stated) | 1.1 | 18.0* | -1.9 | 1.9 | 4.5 | 1.3 | 0.4 | 5.8
Cc1ccccc1NC(=O)c1ccc2nccnc2c1 | 1.5 | 16.2* | -1.2 | 1.2 | -1.4 | -3.4 | 5.9 | -1.0
CN1CCn2cnc(C(=O)Nc3ccc(CNC(=O)OC(C)(C)C)cc3)c2C1=O | 0.7 | 15.4* | -0.5 | 25.5* | -1.9 | 0.1 | 5.5 | 3.4
CC(C)NC(=O)N[C@H]1C[C@@H]2O[C@H](CO)CC[C@@H]2O[C@@H]1CCc1ccc(-c2ccc(F)cc2)cc1 | -1.7 | 1.1 | x | 5.5 | x | -0.5 | x | x
c1coc(-c2ncc[nH]2)c1 | -6.0 | -2.2 | -1.7 | 0.1 | 0.2 | 1.3 | x | x
OCCCNc1c2ccccc2nc2ccccc12 | 8.0 | 30.6* | -2.0 | 27.8* | 66.8* | 1.7 | 32.9* | 33.9*
CC1(C)CC(=O)C=C(NCc2ccco2)C1 | -1.8 | 34.8* | -0.9 | 2.4 | -0.5 | -2.3 | 4.2 | 2.9
Nc1c2ccccc2nc2ccccc12 | 3.3 | 25.7* | -0.3 | 14.8 | 75.8* | 6.5 | 30.8* | 37.2*
Cc1ccc2c(nc3s/c(=C/c4cccs4)c(=O)n32)c1C | -1.1 | -0.4 | 1.3 | 0.0 | 33.3 | 6.3 | x | x
CC(C)(C)NC(=O)C(OC(=O)c1ccco1)c1ccc(Cl)cc1 (configuration not stated) | 4.7 | -2.6 | -0.8 | -2.9 | -0.2 | -4.4 | x | x
COc1ccc(OC)c(NC(=O)CSCC(=O)O)c1 | 1.0 | 2.5 | -0.6 | 1.1 | 1.2 | 0.7 | x | x
COc1ccc(Cc2c[nH]c(=O)[nH]c2=O)cc1 | 6.2 | 16.1* | 1.3 | 23.6* | 1.8 | -0.5 | 2.2 | 5.0
CCOC(=O)[C@]12CCCC=C1N(CCC1=CCCCC1)C(=O)[C@H](CC(=O)NCc1ccc(C)o1)C2 | 0.2 | 1.4 | 1.5 | 0.3 | x | 0.9 | x | x
Nc1cc(Nc2ccccc2)ccn1 | -4.0 | 44.4* | 0.5 | -0.6 | 0.9 | 1.6 | 7.2 | 1.7
O=C(Nc1ccncc1)Nc1cccc(C(F)(F)F)c1 | 0.3 | -0.8 | -0.3 | -1.7 | 1.1 | 2.2 | x | x
COc1ccccc1C(=O)Nc1ccc(S(=O)(=O)Nc2onc(C)c2C)cc1 | 8.0 | -4.7 | -2.5 | 0.2 | -0.5 | 13.2 | x | x
Cc1ccc(CNC(=O)c2nnn(-c3cccc(C)c3)c2N)cc1 | 10.2 | 14.5* | -0.1 | 27.8* | -0.8 | 1.9 | 6.2 | 1.8
COC(=O)[C@]12C[C@H](CC(=O)NCc3cccc(C(F)(F)F)c3)C(=O)N(Cc3cccc4ccccc34)C1=C[C@H](C(C)(C)C)O[C@@H]2C | -0.7 | 25.2* | x | -0.4 | x | 2.1 | -0.3 | 2.1
CN(C)[C@H]1CCN(c2ccc3c(c2)O[C@@H]2CCN(C2)S3(=O)=O)C1 | -0.4 | 17.6* | x | 16.1 | x | 4.3 | 8.8 | 7.5
COC(=O)C1CN(Cc2cn(CCC3OCCO3)nn2)CCS(=O)(=O)N1Cc1ccc(Cl)cc1 (configuration not stated) | -1.3 | 10.6 | x | 15.9 | x | 2.9 | x | x
CCOC(=O)C1=CN(CC)S(=O)(=O)NC1CC (configuration not stated) | 1.8 | 0.8 | 0.2 | -1.3 | 8.4 | 2.1 | x | x
SMILES | LEDGF integ inh | MBD2 inh | PG9 Ab binder | UHRF1 binding | DNMT1 block | rCAG RNA binder | UHRF1 ctr MBD2 | MBD2 confirm
COc1cc(CNC2CCCCCCC2)c(Br)cc1OCCO | -2.2 | 3.9 | -0.8 | 4.3 | 0.0 | -3.2 | x | x
CCC(CC)C(=O)N(C)c1c(C)nc2c(OCC(=O)N(C)C)cccn12 | -4.1 | -3.7 | -0.7 | 0.8 | -4.2 | -0.1 | x | x
CC(C)Oc1ccc2nnnn2n1 | -0.1 | 14.4* | 1.4 | 21.7* | 2.5 | -2.7 | 8.8 | 3.6
O=C1c2ccccc2C(=O)c2c(NCCCN(CCO)CCO)cccc21 | -2.5 | 55.8* | -31.9 | 36.4* | 45.6 | 6.2 | 56.9* | 59.2*
COC(=O)[C@]12C[C@H](CC(=O)N3CCCCC3)C(=O)N(Cc3cccc4ccccc34)C1=C[C@H](C1CCCC1)O[C@@H]2C | 0.2 | 1.9 | x | -3.3 | x | 9.1 | x | x
Cc1cnc(NC(=O)c2ccc3c(c2)C(=O)N(Cc2cccnc2)C3=O)s1 | 0.3 | 1.8 | 0.3 | 1.6 | 0.1 | -0.3 | x | x
CC(C)(C)C(=O)OCOP(=O)(COCCn1cnc2c(N)ncnc21)OCOC(=O)C(C)(C)C | 0.5 | 1.6 | x | -0.3 | x | -1.8 | x | x
Cc1cc(C)c2nc3nc(C)c(C)cc3c(N)c2c1 | -0.8 | 21.5* | 1.4 | 25.5* | 35.9 | 16.9 | 41.4* | 37.6*
COc1cccc2c1C(=O)c1c(O)c3c(c(O)c1C2=O)C[C@@](O)(C(C)=O)C[C@@H]3O[C@H]1C[C@H](N)[C@H](O)[C@H](C)O1 | 3.7 | 107.0* | -12.7 | 91.1* | -164.3 | 6.3 | 97.8* | 109.8*
COC(=O)C1CCN(C(=O)COC(=O)c2ccc(N3CCCC3=O)cc2)CC1 | 6.8 | 13.7* | 0.7 | 15.7 | 0.0 | 2.0 | 1.9 | 2.9
COc1ccc2cc3cc(C(=O)Nc4ccc(F)cc4)sc3nc2c1 | -3.0 | 28.6* | x | 8.4 | x | x | 29.4* | 27.6*
O=C(NC(=S)NCCCN1CCOCC1)c1ccc(Br)cc1 | 6.2 | -4.3 | -2.0 | -1.1 | 0.6 | -5.7 | x | x
Cc1cccc(NS(=O)(=O)c2ccc(C)c(C(=O)NCc3ccncc3)c2)c1 | -5.2 | 5.1 | 1.5 | 7.6 | -1.1 | 3.5 | x | x
CCn1cc(C(=O)NCC(OC)OC)c(=O)c2cc(S(=O)(=O)N(C)C3CCCCC3)ccc21 | 3.2 | 0.3 | -1.0 | 2.5 | 1.0 | -4.9 | x | x
